FAS TE block = FAS thioesterase (human) inhibition; recombinant FAS-TE, OMFH fluorogenic substrate, fluorescence endpoint; P49327; actives 0.67% (n = 360,000); inhibition, % at 15 µM;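 active = compounds whose normalised, plate-corrected inhibition of enzyme fluorescence in the single-dose primary screen is 50% or more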;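 note: 0% = DMSO with enzyme and 100% = substrate without enzyme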
ADAM17 inh = ADAM17 inhibition, QFRET primary screen. inhibition, % at 6.95 µM. actives 0.83% (n = 370,000). AID 720648. recombinant ADAM17, EDANS/DABCYL FRET peptide cleavage. P78536;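 active = inhibition above the mean of compounds lying between control limits plus 3 SD, set per campaign, cut at about 8.5% in these data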;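 note: 0% = DMSO-only wells as the low control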
Target sequence (P78536 215-824 limits assumed): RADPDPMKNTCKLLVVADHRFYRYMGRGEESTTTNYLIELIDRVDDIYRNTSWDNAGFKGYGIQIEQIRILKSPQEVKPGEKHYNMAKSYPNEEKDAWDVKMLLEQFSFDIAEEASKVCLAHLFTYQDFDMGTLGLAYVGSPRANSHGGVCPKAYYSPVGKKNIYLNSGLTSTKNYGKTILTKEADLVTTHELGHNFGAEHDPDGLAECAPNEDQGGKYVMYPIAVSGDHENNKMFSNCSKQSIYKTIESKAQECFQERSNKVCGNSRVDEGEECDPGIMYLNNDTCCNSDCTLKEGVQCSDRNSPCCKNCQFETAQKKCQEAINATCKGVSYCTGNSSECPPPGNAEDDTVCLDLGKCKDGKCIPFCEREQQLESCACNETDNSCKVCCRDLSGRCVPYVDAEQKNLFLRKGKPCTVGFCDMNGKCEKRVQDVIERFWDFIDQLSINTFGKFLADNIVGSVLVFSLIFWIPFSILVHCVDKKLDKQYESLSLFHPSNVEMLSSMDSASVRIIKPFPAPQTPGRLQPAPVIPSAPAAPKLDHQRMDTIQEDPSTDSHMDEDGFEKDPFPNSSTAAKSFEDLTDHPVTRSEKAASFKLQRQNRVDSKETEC
ADAM10 inh = inhibits human ADAM10; actives 0.62% (n = 370,000); inhibition, % at 7 µM; O14672; recombinant ADAM10, EDANS/DABCYL FRET peptide cleavage, 3 h;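 active = inhibition above a per-campaign cutoff equal to the mean of compounds falling between control-based bounds plus 3 SD, cut at about 20% in these data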;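 note: 0% = DMSO wells while the 100% control is not disclosed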
NPR2 activator = GC-B (human) receptor activation. P20594. HEK293-GC-B cells, CNP EC30, cGMP TR-FRET; 0% at EC30 CNP, 100% saturating CNP. activation, % at 10 µM. actives 0.11% (n = 370,000);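 active = activation at 10 µM reaching about 35% in either raw or pattern-adjusted values, limit read from the data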
GC-A act = GC-A (human) enzyme activation; P16066; HEK293 GC-A cells, cGMP TR-FRET, EC30 ANP; 0% at EC30 ANP, 100% saturating ANP; activation, % at 10 µM; actives 0.14% (n = 370,000); in the data active = activation above about 40%
ADAM10 ctr = counter-screen for ADAM17 exosite inhibitors: inhibitors of human ADAM10; inhibition, % at 6.95 µM; AID 743256; shares compounds with ADAM17 inh; recombinant ADAM10, EDANS/DABCYL FRET peptide cleavage, 3 h; actives 47% (n = 2,900);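 active = mean inhibition over the triplicate runs exceeds the activity threshold set in the earlier primary screen, cut at about 20% in these data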;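 note: 0% = DMSO wells and 100% = marimastat wells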
ADAM17 confirm = confirmation of inhibitors of human ADAM17; inhibition, % at 6.95 µM; shares compounds with ADAM17 inh; actives 65% (n = 2,900); recombinant ADAM17, EDANS/DABCYL QFRET peptide cleavage;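 active = mean inhibition across replicates above the hit cutoff set in the primary screen, cut at about 8.5% in these data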;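 note: 0% = DMSO wells and 100% = marimastat wells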
The depositor's hits bear a star; x = no result shown; ! = repeats disagree. Hits are enriched below; roughly 2% of the tested compounds scored in any of these assays.

SMILES	FAS TE block	ADAM17 inh	ADAM10 inh	NPR2 activator	GC-A act	ADAM10 ctr	ADAM17 confirm
CC(C)(C(=O)N1CCC1(C)C(=O)NC1Cc2ccccc2C1)c1ccccc1 (centres undefined)	2.4	-2.1	-6.1	-1.4	-2.3	x	x
COc1ccc(-n2c(SCC(=O)Nc3cc(C)c(NC(=O)c4ccccc4)cc3OC)nnc2-c2cccnc2)cc1	x	-0.8	-0.1	0.9	0.7	x	x
CCSc1ccc([C@@H]2[C@H]3C(=O)N(C)C(=O)[C@H]3[C@]3(C(=O)OC)CCCCN23)cc1OC	6.8	10.8*	3.0	3.1	-2.6	26.0*	12.7*
C=CCN1C(=O)[C@@H](CC(=O)NCCCC)[C@]2(C(=O)OC)CCCCC=C12	x	1.1	2.0	0.4	2.7	x	x
COc1ccc(N2CCC(CNC(=O)Nc3ccccc3)C2)cc1 (centres undefined)	-5.7	14.5*	8.9	2.5	-1.1	3.4	7.8
CN(Cc1ccccc1)S(=O)(=O)c1ccc(NC(=O)C2CCCO2)cc1 (centres undefined)	1.6	8.9*	-0.1	-1.0	3.1	-5.3	-1.4
C[C@@H]1OCN(C)[C@H]2C[C@H]3c4[nH]c5cccc(-c6ccccc6)c5c4CCN3C[C@@H]12	x	-31.5	-101.5	1.8	1.9	x	x
Cc1ccc(NS(=O)(=O)c2ccc(C3CCCCC3)cc2)cc1	32.4	8.9*	11.4	3.6	2.6	37.8*	18.3*
CCOC(=O)C1=C(O)/C(=C/c2ccc(-c3ccccc3C(=O)O)o2)SC1=Nc1ccc(C)cc1	3.7	-2.2	-1.5	3.1	-1.1	x	x
CN(C(=O)COC(=O)CCc1c[nH]c2ccccc12)C(c1ccccc1)c1ccccc1	34.2	10.8*	18.3	1.7	-1.4	27.9*	15.1*
COc1ccc(Nc2nc(C)c(-c3ccccc3)s2)cc1	18.2	9.1*	8.6	3.0	-4.3	-16.4	1.2
OC(CSc1nnnn1-c1ccccc1)Cn1c2ccccc2c2ccccc21 (centres undefined)	15.2	11.0*	7.0	-5.6	-7.0	14.8	10.3*
O=C(Nc1ccc(C(O)(C(F)(F)F)C(F)(F)F)cc1)c1ccc(F)cc1Cl	x	6.0	16.0	-3.7	0.3	x	x
COc1cccc(NC(=O)CN(C)C(=O)c2cn(-c3ccccc3)nc2-c2cccnc2)c1	-0.8	-8.6	-8.6	-1.4	-2.8	x	x
COc1ccc(Nc2oc(COc3ccc(OC)cc3)nc2C#N)cc1	19.3	9.1*	14.0	-7.6	8.0	13.0	5.6
Cc1ccc(C(=O)Nc2c(C(=O)N3CCOCC3)cnn2-c2ccccc2)cc1	2.8	-4.0	1.4	-8.6	-0.4	x	x
O=C(OCC#CCSc1nnc(-c2cccc3ccccc23)o1)c1cccc(F)c1	x	-5.6	-2.9	-1.6	-1.9	x	x
COc1cccc(/C=N/NC(=O)CN(CCc2ccccc2)S(=O)(=O)c2ccc(NC(C)=O)cc2)c1	12.6	10.8*	4.1	4.0	-2.2	23.6*	14.3*
C=Cc1ccc(C(=O)N(Cc2ccc(F)cc2)C(C(=O)N(C)C2CCCC2)c2ccc(OC)c(OC)c2)cc1 (centres undefined)	x	0.6	-4.9	-14.3	-16.8	x	x
Cc1cccc(N(CC(=O)Nc2ccccc2-c2ccccc2)S(=O)(=O)c2ccccc2)c1C	23.0	9.3*	16.3	-3.1	-5.1	28.2*	16.1*
Nc1c(C(=O)N2CCN(c3ccccc3)CC2)nnn1Cc1ccc(Cl)cc1	x	-6.1	-2.3	-11.6	-14.3	x	x
CCOC(=O)N1CCN(C(=O)c2ccc(N(Cc3ccc(C)cc3)S(C)(=O)=O)cc2)CC1	-0.3	9.0*	7.3	3.4	-0.9	-2.5	0.3
Cc1c(C(=O)NC(=S)Nc2ccc(NC(=O)c3cccs3)cc2)cccc1[N+](=O)[O-]	24.2	12.5*	18.4	3.9	-1.9	28.6*	19.6*
Cc1cccc(-n2c(Cc3ccccc3)nnc2SCC(=O)N2CCOCC2)c1	-12.5	11.6*	15.3	0.9	1.0	-2.1	3.1
COc1ccc(CC(=O)OCC(=O)c2c[nH]c3ccccc23)cc1	-2.4	-0.4	-7.0	-1.0	-0.4	x	x
SMILES	FAS TE block	ADAM17 inh	ADAM10 inh	NPR2 activator	GC-A act	ADAM10 ctr	ADAM17 confirm
Cc1ccc([C@@H]2CC=C(C(=O)O)[C@H](c3ccc(Br)cc3)N2S(=O)(=O)c2ccccc2C)cc1	8.6	2.2	16.0	-3.6	0.1	x	x
O=C(NCc1ccco1)c1ccc(Br)c(S(=O)(=O)N2CCCCC2)c1	-0.1	12.8*	8.4	6.0	1.6	24.9*	5.4
Fc1ccc(Cn2c(SCc3ccc(F)c(C(F)(F)F)c3)nnc2C(F)(F)F)cc1	28.3	8.8*	15.9	1.0	-8.4	37.1*	16.9*
Cc1ccccc1C(=O)N(C)[C@H]1C[C@H]2c3[nH]c4c(-c5ccccc5)cccc4c3CCN2C[C@H]1[C@H](C)O	x	-33.7	-119.7	2.7	-4.7	x	x
CS(=O)(=O)N(CC(=O)N/N=C/c1ccccc1C(=O)O)c1cccc(Cl)c1Cl	-3.8	0.9	-18.9	2.5	-0.4	x	x
O=C(c1ccc(CSc2nc3ccncc3[nH]2)cc1)N1CCCCCC1	-5.2	-4.0	2.3	0.6	3.3	x	x
CC1CCN(C2=NC(=O)N(c3ccc(Br)cc3)C(=O)C2)CC1	x	-5.5	-11.3	2.0	0.3	x	x
COc1ccc(CCC(=O)NNC(=O)c2cc(Cl)ccc2OC)cc1OC	-4.4	-3.0	1.0	-3.0	-3.3	x	x
O=C(Nc1cccc(-c2csc(-c3ccccc3)n2)c1)c1cccs1	32.0	9.8*	18.7	-4.3	2.2	19.2	12.1*
CCC(=O)N1CCc2cc(Br)cc(S(=O)(=O)N(C)c3ccc(OC)cc3OC)c21	13.9	10.5*	16.3	-5.5	-2.6	7.1	-0.4
COc1cccc(/C=C2/Sc3ccc(C(=O)NC4CC4)cc3NC2=O)c1	x	-2.8	-6.3	9.7	10.2	x	x
CN(Cc1cccs1)C(=O)CCc1ccc(S(=O)(=O)N2CCOCC2)cc1	2.6	11.4*	1.1	2.8	-0.8	-8.3	0.9
CCCNc1nc2c(c(=O)[nH]c(=O)n2C)n1CCC(C)C	-10.5	8.8*	4.5	-5.3	-3.8	24.5*	13.0*
O=C(Cn1c(=O)sc2ccccc21)Nc1ccc(S(=O)(=O)N2CCCCC2)cc1	14.7	8.8*	10.9	-4.8	0.0	29.9*	16.8*

Screening results deposited in PubChem BioAssay by several laboratories.
